The supplement of paper PMC8975748
Counter-ions that a name gives are not always drawn.

system: Saccharomyces cerevisiae BY4741 SeMeCo community; test: z-score of subpopulation abundance vs DMSO median, subpopulation auxotrophic for HUM; higher = larger share of this subpopulation than in DMSO controls; conditions: 10 µM; 24 h; SM minimal medium; subpopulation (auxotrophy): HUM
Experimental: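 Fluorescent four-plasmid SeMeCo (self-establishing metabolically cooperating S. cerevisiae BY4741 community; plasmids pH-mRuby2, pL-mWasabi, pU-eCFP, pM-TagRFP657) was grown 24 h in minimal SM medium with each Selleck FDA-approved drug at 10 µM in 384-well plates. Cells were fixed and imaged by high-content confocal microscopy. For each auxotrophic subpopulation (and the prototroph), a z-score gives the deviation from the DMSO vehicle-control population median.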

Structure (SMILES)	z-score of subpopulation abundance
C=CN1CCCC1=O.II [Povidone iodine]	1.77
CN(C)C(=O)Oc1cccc([N+](C)(C)C)c1 [Neostigmine Bromide]	-0.37
Cn1cc(C2=C(c3cn(C4CCN(Cc5ccccn5)CC4)c4ccccc34)C(=O)NC2=O)c2ccccc21	-0.32
C[N+]1(C)[C@@H]2C[C@@H](OC(=O)[C@H](CO)c3ccccc3)C[C@H]1[C@@H]1O[C@@H]12 [Methscopolamine]	0.63
C#C[C@]1(O)C=C[C@H]2[C@@H]3CCC4=CC(=O)CC[C@@H]4[C@H]3CC[C@@]21CC [Gestodene]	-0.17
CN[C@@H]1[C@@H](O)[C@@H](O[C@@H]2[C@@H](O)[C@H](O[C@H]3O[C@H]([C@@H](C)O)[C@@H](O)[C@H](O)[C@H]3N)[C@@H](N)C[C@H]2N)OC[C@]1(C)O [Geneticin (G418 Sulfate)]	-0.88
C=CC[C@]1(O)CC[C@H]2[C@@H]3CCC4=CC(=O)CCC4=C3C=C[C@@]21C [Altrenogest]	-0.44
CC(C)(O)C(Cl)(Cl)Cl [Chlorobutanol]	-0.45
N#Cc1nn(-c2c(Cl)cc(C(F)(F)F)cc2Cl)c(N)c1[S+]([O-])C(F)(F)F (stereo not given) [Fipronil]	-0.76
CCCCCCCCCCCCCCCC[n+]1ccccc1 [Cetylpyridinium Chloride]	20.2
COc1ccc2c3c([nH]c2c1)C(C)=NCC3 [Harmaline]	-6.26
COc1ccc(C=O)cc1 [p-Anisaldehyde]	-0.95
CCN(CC)CCOC(=O)C(O)(c1ccccc1)c1ccccc1 [Benactyzine hydrochloride]	0.98
CC(NC(C)(C)C)C(=O)c1cccc(Cl)c1 (stereo not given) [Amfebutamone (Bupropion) HCl]	-0.74
CN(C)[C@@H]1C(=O)C(C(N)=O)=C(O)[C@@]2(O)C(=O)C3=C(O)c4c(O)cccc4[C@@](C)(O)[C@H]3C[C@@H]12 [Tetracycline HCl]	0.07
O=C(O[C@H]1C[N+]2(CCCOc3ccccc3)CCC1CC2)C(O)(c1cccs1)c1cccs1 [Aclidinium Bromide]	0.22
CC[C@H]1CN2CC[C@]3(C(=O)Nc4ccccc43)[C@@H]2C[C@@H]1/C(=C\OC)C(=O)OC [Rhynchophylline]	0.73
CC[C@@]1(O)C(=O)OCc2c1cc1n(c2=O)Cc2cc3ccccc3nc2-1 [Camptothecin]	-0.54
CN1[C@@H]2CC[C@H]1C[C@@H](OC(=O)[C@H](CO)c1ccccc1)C2 [Hyoscyamine]	-0.99
CCOC(=O)Nc1ccc(NCc2ccc(F)cc2)cc1N [Retigabine]	-0.05

Structure (SMILES)	z-score of subpopulation abundance
Cc1cc(O)ccc1Cl [Chlorocresol]	-0.26
O=C(O[C@H]1C[C@H]2CC[C@@H](C1)[N+]21CCCC1)C(O)(c1ccccc1)c1ccccc1 [Trospium chloride]	-0.32
N[C@@H]1C[C@H]1c1ccccc1 [Tranylcypromine (2-PCPA) HCl]	-0.57
Cc1cc(C(C#N)c2ccc(Cl)cc2)c(Cl)cc1NC(=O)c1cc(I)cc(I)c1O (stereo not given) [Closantel]	0.04
CCCN1C[C@H](CSC)C[C@@H]2c3cccc4[nH]cc(c34)C[C@H]21 [Pergolide Mesylate]	-0.74
Oc1cccc2cccnc12 [8-Hydroxyquinoline]	-0.54
CN1[C@@H]2C[C@@H](OC(=O)[C@H](CO)c3ccccc3)C[C@H]1[C@@H]1O[C@@H]12 [Scopolamine HBr]	-0.97
COc1ccc(C(CN(C)C)C2(O)CCCCC2)cc1 (stereo not given) [Venlafaxine]	0.51
O=c1[nH]c2ccccc2n1CCCN1CCC(n2c(=O)[nH]c3cc(Cl)ccc32)CC1 [Domperidone]	0.44
CCN(C)C(=O)Oc1cccc([C@H](C)N(C)C)c1 [Rivastigmine Tartrate]	-0.85
COc1cc2c(cc1OC)C1CC(=O)C(CC(C)C)CN1CC2 (stereo not given) [Tetrabenazine (Xenazine)]	-0.9
Nc1nc(N)nc(NC2CC2)n1 [Cyromazine]	-0.23
CN(C)[C@@H]1C(=O)C(C(N)=O)=C(O)[C@@]2(O)C(=O)C3=C(O)c4c(O)ccc(Cl)c4[C@@](C)(O)[C@H]3C[C@@H]12 [Chlortetracycline HCl]	0.05
CCOC(=O)Nc1ccc(NCc2ccc(F)cc2)cc1N [Retigabine 2HCl]	0.72
C[C@H]1O[C@H](O[C@H]2[C@H](O)[C@@H](O)[C@@H](O)[C@H](O)[C@@H]2O)[C@@H](N)C[C@@H]1NC(=N)C(=O)O [Kasugamycin hydrochloride]	-0.14
CNC1CC(N)C(O)C(OC2OC(CO)C(O)C3OC4(OC(C(N)CO)C(O)C(O)C4O)OC23)C1O (stereo not given) [Hygromycin B]	-0.41
C[N+]12CCC(CC1)C(OC(=O)C(O)(c1ccccc1)c1ccccc1)C2 (stereo not given) [Clidinium Bromide]	-0.01
C[C@@H]1CC[C@H]2[C@@H](C)C(=O)O[C@@H]3O[C@@]4(C)CC[C@@H]1[C@]32OO4 [Artemisinin]	-0.49
NCCc1c[nH]c2ccc(O)cc12 [Serotonin HCl]	0.18
C[C@@H]1O[C@@H](O[C@H]2C[C@@H](O)[C@]3(CO)[C@H]4[C@H](O)C[C@]5(C)[C@@H](C6=CC(=O)OC6)CC[C@]5(O)[C@@H]4CC[C@]3(O)C2)[C@H](O)[C@H](O)[C@H]1O [Ouabain]	-0.49
